Screens: PubChem, National Center for Advancing Translational Sciences (NCATS)
Rows were chosen to be rich in hits. Some 0.99% of all compounds tested hit in one or more screens of this group.
NS1 inh – inhibitors of influenza NS1 protein function | Potency, µM (top dose mostly 46.1 µM), for the others: at the top dose activity, positive = more growth | actives 0.4% (n = 270,000); calls by dose curve; also: actives are rising curves; nearly all actives have a fitted effect of over 50% in size
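OD600 was taken as the measure of yeast growth restored by compound in an NS1-expressing S. cerevisiae strain. Cells had been washed out of glucose medium and diluted 1:100 into galactose -URA medium, pH 6.0.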
AMA1-RON2 inh – AMA1-RON2 (P. falciparum) interaction inhibition; actives 0.2% (n = 360,000); Potency, µM (highest dose often 58.2 µM), inactives show at the top dose activity change, negative = inhibition, hits mostly inhibitors; AID 720542; AlphaScreen AMA1-biotinylated RON2 peptide binding;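 also: 0% = vehicle wells and -100% = peptide control; nearly all actives have a fitted effect of over 45% in size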
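AMA1 (3D7) with his tag at 25 nM final met compounds first, then biotinylated RON2 peptide at 25 nM; detection used donor plus acceptor beads, 10 µg/mL apiece, read by AlphaScreen after 30 min at room temperature.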
SARS PLpro yeast – SARS-CoV PLP inhibition in yeast. actives 0.19% (n = 330,000). Potency, µM (doses to about 32.9 µM), for the others: at the top dose activity, positive = growth rescue, most hits filed as activators. S. cerevisiae expressing SARS-CoV PLpro, growth rescue; calls by dose curve; also: 0% is about no effect; nearly all actives have a fitted effect of over 55% in size
AmpC no deterg – blocks E. coli AmpC beta-lactamase in detergent-free assay. P00811. AmpC nitrocefin hydrolysis, absorbance 480 nm, 0.0001% Triton. Potency, µM (titrated, usually from 57.1 µM), for the others: at the highest dose activity change, negative = inhibition, usual class: inhibitors. actives 0.52% (n = 330,000). AID 485341;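 also: plate controls were no compound for no effect and no enzyme for full effect; nearly all actives have a fitted effect of over 20% in size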
Target sequence (P00811 whole entry, looked up): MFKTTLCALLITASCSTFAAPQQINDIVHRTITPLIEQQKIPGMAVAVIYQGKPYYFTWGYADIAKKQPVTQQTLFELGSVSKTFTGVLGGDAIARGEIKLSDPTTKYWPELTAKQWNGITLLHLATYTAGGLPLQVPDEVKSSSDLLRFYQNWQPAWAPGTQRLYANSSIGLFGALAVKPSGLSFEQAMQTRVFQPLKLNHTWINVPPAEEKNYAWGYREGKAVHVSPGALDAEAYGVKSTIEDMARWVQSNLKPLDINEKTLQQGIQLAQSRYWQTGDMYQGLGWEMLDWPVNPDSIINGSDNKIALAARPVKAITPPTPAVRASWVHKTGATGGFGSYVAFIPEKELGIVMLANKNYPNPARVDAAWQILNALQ
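20 mM phosphate pH 7.0 + 0.01% (detergent screen) or 0.0001% Triton X-100; 5.3 nM AmpC reagent; cpd preinc 15 min RT; nitrocefin (800 uM stock) to start; A480 q20 s × 4 min; Activity was normalised to no-enzyme and no-compound control wells.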
AmpC inh detg – AmpC beta-lactamase inhibition with detergent present; AmpC hydrolysis of nitrocefin, absorbance 480 nm, 0.01% Triton; actives 0.041% (n = 370,000); AID 485294; Potency, µM (top dose mostly 114 µM), for inactives: at the top dose activity change, negative = inhibition, usual class: inhibitors; P00811;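 also: 0% = no-compound wells and -100% = no-enzyme wells; nearly all actives have a fitted effect of over 25% in size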
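20 mM phosphate pH 7.0 + 0.01% (detergent screen) or 0.0001% Triton X-100; 5.3 nM AmpC reagent; cpd preinc 15 min RT; nitrocefin (800 uM stock) to start; A480 q20 s × 4 min; Activity was normalised to no-enzyme and no-compound control wells.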
* = called active by the depositor; ? = inconclusive; / = no result given; [ ] = dose if it differs, or a comment. Unless noted, calls follow the shape of the dose curve; as a rule, active = well fitted curve in the direction sought with a large enough effect; inconclusive = small, poorly fitted or top-dose-only effect, or another doubt; inactive = no such curve, though single readings can be large; an effect the other way counts as inactive or inconclusive. Potency is read from the fitted curve at half-maximal effect.

SMILES	NS1 inh	AMA1-RON2 inh	SARS PLpro yeast	AmpC no deterg	AmpC inh detg
CN1CCN(c2cc(=O)n(Cc3ccc(F)cc3)c(=O)[nH]2)CC1	-2%	19%	12%	0.56µM*	2%
O=C1CCC/C(=N/NC(=O)c2cc(NS(=O)(=O)c3cccs3)cc(NS(=O)(=O)c3cccs3)c2)C1	25%	50%	1%	11µM*	-4%
Cc1ccc(C)c(NC(=O)c2cnc3sc(N4CCOCC4)nn3c2=O)c1	/	/	/	/	-6%
COCCN(C(=O)Cc1cccs1)C(C(=O)NCc1ccc(OC)cc1)c1ccc(C)cc1 (stereo not given)	-19%	-1%	2%	0.32µM*	6%
Cc1cccc(CN2CCN(C(=O)c3cccc4ccccc34)CC2)c1	-25%	?	4%	65%	?
O=C(CSc1nc2ccccc2s1)Nc1cc(S(=O)(=O)N2CCOCC2)ccc1O	2%	-15%	13µM*	-40%	?
Cc1c(NC(=S)NC(=O)Cc2ccccc2)cccc1C(=O)O	12%	16%	2%	-8%	7%
O=C(N/N=C/c1ccc(Cl)cc1)c1sccc1OCc1ccc(F)cc1	2%	40µM*	2%	-12%	0%
C=CCNc1nc(NCc2ccc(N(C)C)cc2)c2sc(-c3ccccc3)cc2n1	/	2.8µM*	/	/	/
COC(=O)c1ccccc1NC(=O)CN(c1ccc(Cl)cc1)S(=O)(=O)c1ccc(OC)cc1	/	/	/	/	-9%
CC(=O)Nc1ccc(N=NN2CCOCC2)cc1	/	-2%	11µM*	-17%	?
Cc1cccc(N=C2NC(=O)/C(=C/C=C/c3ccco3)S2)c1C	23%	-18%[2.32 µM]	-9%	32µM*	-3%
O=C(Nc1cccc(C(F)(F)F)c1)c1cccnc1N1CCN(c2ccccc2)CC1	17%	30µM*	-34%	78%	4%
Cc1ccc(Cl)cc1N1CCN(S(=O)(=O)c2ccc3oc(=O)c4ncn(C)c4c3c2)CC1	/	/	/	/	9%
C/C(=N\NC(=O)CSCc1ccccc1Cl)c1cccc(NC(=O)c2ccccc2)c1	1%	58%	5%	22µM*	-5%
CCOC(=O)CCCCC(=O)c1[nH]c(=O)[nH]c1Cn1cnc2ccccc21	-2%	38µM*	3%	-50%	-14%
O=C(COC(=O)CCN1C(=O)/C(=C\C=C\c2ccccc2)SC1=S)Nc1ccc(Br)cc1	5%	-13%	0%	18µM*	3%
CCN(CCN(C)C)C(=O)Cn1ncc2c([nH]c3ccc(C)cc32)c1=O	/	/	/	/	15%
O=C(Nc1cc(Sc2ccccn2)cc([N+](=O)[O-])c1)c1cccc(Cl)c1	25%	-3%[11.6 µM]	-8%	-41%	5%
COc1ccc(NC(=O)c2cc3c([nH]c4ccccc43)c(C)n2)cc1	-7%	126%	2%	8.9µM*	-7%
Cc1onc(-c2c(F)cccc2Cl)c1C(=O)N[C@@H]1C(=O)N2C(C(=O)O)C(C)(C)S[C@H]12 (stereo not given in full)	/	30%	/	/	2.5µM*
CCOC(=O)c1ccccc1NC(=O)CSc1nc2cn(CC)nc2c(=O)n1Cc1ccc(Cl)cc1	/	/	/	/	0%
Cc1cc(NC(=O)CSCC(=O)OCC(=O)c2cccc(Br)c2)no1	/	-9%	1%	32µM*	1%
Cc1ccccc1NC1=C/C(=N\S(=O)(=O)c2cccs2)c2ccccc2C1=O	-5%	8.9µM*	-28%	-39%	-9%
COC(=O)Cc1[nH]n(-c2ccccc2)c(=O)c1C(C)=Nc1ccccc1	/	-21%	-1%	-8%	3%
SMILES	NS1 inh	AMA1-RON2 inh	SARS PLpro yeast	AmpC no deterg	AmpC inh detg
Cc1ccc(NC2=C/C(=N/S(=O)(=O)c3cccs3)c3ccccc3C2=O)cc1C	8%	-15%	-5%	-21%	2%
Cc1cc[n+](CC(=O)Nc2cc(C(F)(F)F)ccc2Cl)cc1	1%	-4%	4%	2%	?
CCOC(=O)/C=C/C(=O)Nc1ccc(S(=O)(=O)N2CCCCCC2)cc1	-2%	9%	1%	-36%	-3%
O=C(N/N=C\c1c(O)ccc2ccccc12)c1ccc(S(=O)(=O)N2CCCCC2)cc1	25%	18%	4µM*	-27%	-16%
CCOc1ccc(S(=O)(=O)Nc2cc(Cl)ccc2OC)c2cccnc12	/	/	/	/	-1%
CC1CCc2[nH]c3ccc(C(=O)N(C)CC(=O)Nc4ccccc4Br)cc3c2C1 (stereo not given)	/	?	-11%	28µM*	-1%
COc1cccc(N2CC(O)=C(c3nc4ccccc4s3)C2=N)c1	-3%	76%	1%	-36%	-3%
CN(c1ccccc1)S(=O)(=O)c1cccc(NC(=O)c2ccc(=O)[nH]c2)c1	/	-10%	-7%	-27%	-5%
